Assay results taken from PubChem BioAssay (EPA / NIEHS).
Calls of active or inactive are those of the source. Rule for the calls: active = hit-call score of the fitted dose curve at least 0.9, where 1 is the maximum; inactive = score below 0.9.

Assays:
Details in all cases: mRNA level, 48 h; actives raise or lower the signal
[1] = read-out: Glutamate-cysteine ligase catalytic (GCLC), GCLC (gene 2729); assay: LTEA_HepaRG_GCLC: Life Technologies and Expression Analysis (LTEA) Assay for Glutamate-cysteine ligase catalytic (GCLC) using HepaRG (AID 2283498)
Procedure, shortened: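 Differentiated human HepaRG cells, plated 48 h then switched to serum-free induction medium, were exposed in duplicate for 48 h to 8 half-log concentrations topping at 100 uM in 0.5% DMSO. GCLC mRNA was quantified by qRT-PCR against ACTB, GAPDH and POLR2A.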

[2] = read-out: Glutamate-cysteine ligase regulatory (GCLM), GCLM (gene 2730); assay: LTEA_HepaRG_GCLM: Life Technologies and Expression Analysis (LTEA) Assay for Glutamate-cysteine ligase regulatory (GCLM) using HepaRG (AID 2283500)
Procedure, shortened: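 Cells were plated, cultured 48 h, switched to serum-free induction medium, then dosed in duplicate for 48 h at eight half-log concentrations up to 100 uM. RNA was then profiled by qRT-PCR; gain or loss versus DMSO was fitted.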

[3] = read-out: Glutathione S-transferase M3 (GSTM3), GSTM3 (gene 2947); assay: LTEA_HepaRG_GSTM3: Life Technologies and Expression Analysis (LTEA) Assay for Glutathione S-transferase M3 (GSTM3) using HepaRG (AID 2283501)
Procedure, shortened: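 qRT-PCR read-out of GSTM3 transcript, normalized to three housekeeping genes, from human HepaRG cells after 48 h chemical exposure. Eight-point half-log series, top 100 uM, 0.5% DMSO vehicle; gain or loss fitted relative to DMSO baseline.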

[4] = read-out: Heat shock 70 kDa protein 1 (HSPA1A), gene 3303; assay: LTEA_HepaRG_HSPA1A: Life Technologies and Expression Analysis (LTEA) Assay for Heat shock 70 kDa protein 1 (HSPA1A) using HepaRG (AID 2283502)
Procedure, shortened: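 Readout is HSPA1A transcript level by microfluidic qRT-PCR, normalized to three housekeeping genes and analysed for gain or loss of signal relative to 0.5% DMSO. Human HepaRG cultures received test chemicals for 48 h at up to 100 uM.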

[5] = read-out: Hypoxia-inducible factor 1-alpha (Homo sapiens) (UniProt Q16665); assay: LTEA_HepaRG_HIF1A: Life Technologies and Expression Analysis (LTEA) Assay for Hypoxia-inducible factor 1 (HIF1A) Trancription factor using HepaRG (AID 2283503)
Procedure, shortened: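 Differentiated HepaRG cells in serum-free induction medium exposed 48 h, in duplicate, to 8-point half-log series from 100 uM in 0.5% DMSO. HIF1A mRNA measured by TaqMan qRT-PCR, normalized to ACTB/GAPDH/POLR2A, fitted bidirectionally versus DMSO.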

HGF (gene 3082) = assay: LTEA_HepaRG_HGF: Life Technologies and Expression Analysis (LTEA) Assay for Hepatocyte Growth Facto (HGF) using HepaRG (AID 2283505)
Procedure, shortened: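 HepaRG, 48 h dosing, 8-pt half-log series from 100 uM in 0.5% DMSO, duplicates. Readout: TaqMan qRT-PCR of HGF mRNA, housekeeping-normalized; bidirectional curve fit vs DMSO baseline.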

[6] = read-out: Intercellular Adhesion Molecule 1 (ICAM1), ICAM1 (gene 3383); assay: LTEA_HepaRG_ICAM1: Life Technologies and Expression Analysis (LTEA) Assay for Intercellular Adhesion Molecule 1 (ICAM1) using HepaRG (AID 2283507)
Procedure, shortened: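 HepaRG, 48 h exposure, 8-pt half-log series from 100 uM, 0.5% DMSO vehicle, duplicates. Readout: TaqMan qRT-PCR mRNA, housekeeping-normalized (ACTB/GAPDH/POLR2A). Bidirectional curve fit vs DMSO baseline.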

[7] = read-out: Insulin-like growth factor-binding protein 1 (IGFBP1), IGFBP1 (gene 3484); assay: LTEA_HepaRG_IGFBP1: Life Technologies and Expression Analysis (LTEA) Assay for Insulin-like growth factor-binding protein 1 (IGFBP1) using HepaRG (AID 2283508)
Procedure, shortened: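 qRT-PCR mRNA read-out (TaqMan, Fluidigm array), normalised to three housekeeping genes; HepaRG cells, 48 h exposure, 8-pt half-log series from 100 uM, 0.5% DMSO vehicle; bidirectional curve fit vs DMSO baseline.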

[8] = read-out: Interleukin 6 (IL6), IL6 (gene 3569); assay: LTEA_HepaRG_IL6: Life Technologies and Expression Analysis (LTEA) Assay for Interleukin 6 (IL6) using HepaRG (AID 2283509)
Procedure, shortened: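 Differentiated human HepaRG cells, plated 48 h then switched to serum-free induction medium, were exposed in duplicate for 48 h to eight half-log concentrations up to 100 uM in 0.5% DMSO. IL6 mRNA measured by qRT-PCR, normalized to ACTB/GAPDH/POLR2A.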

[9] = read-out: Interleukin 6 Receptor (IL6R), IL6R (gene 3570); assay: LTEA_HepaRG_IL6R: Life Technologies and Expression Analysis (LTEA) Assay for Interleukin 6 Receptor (IL6R) using HepaRG (AID 2283510)
Procedure, shortened: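 Readout is IL6R transcript level by TaqMan qRT-PCR, normalized to three housekeeping genes and fitted bidirectionally against 0.5% DMSO controls. Human HepaRG cells received chemicals for 48 h in serum-free induction medium, highest concentration 100 uM.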

[10] = read-out: Potassium channel subfamily K member 1 (KCNK1), KCNK1 (gene 3775); assay: LTEA_HepaRG_KCNK1: Life Technologies and Expression Analysis (LTEA) Assay for Potassium channel subfamily K member 1 (KCNK1) using HepaRG (AID 2283511)
Procedure, shortened: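 Differentiated human HepaRG cells in serum-free induction medium were exposed in duplicate for 48 h to 8 half-log concentrations up to 100 uM in 0.5% DMSO. KCNK1 mRNA was measured by TaqMan qRT-PCR, normalized to ACTB, GAPDH and POLR2A, and fitted bidirectionally versus DMSO.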

[11] = read-out: Keratin 19 (KRT19), KRT19 (gene 3880); assay: LTEA_HepaRG_KRT19: Life Technologies and Expression Analysis (LTEA) Assay for Keratin 19 (KRT19) using HepaRG (AID 2283512)
Procedure, shortened: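 HepaRG, 48 h chemical exposure, 8-pt half-log CRC from 100 uM, 0.5% DMSO vehicle, duplicates. Readout: TaqMan qRT-PCR of KRT19 mRNA, housekeeping-normalized (ACTB/GAPDH/POLR2A). Bidirectional fit vs DMSO baseline.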

[12] = read-out: JUN Transcription Factor, JUN (gene 3725); assay: LTEA_HepaRG_JUN: Life Technologies and Expression Analysis (LTEA) Assay for JUN Transcription Factor using HepaRG (AID 2283513)
Procedure, shortened: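 Cells plated 48 h, medium switched to serum-free induction medium, then dosed 48 h (100 uM top, half-log dilutions, 0.5% DMSO). RNA isolated; JUN measured by qRT-PCR against three housekeeping genes; gain or loss fitted relative to DMSO.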

[13] = read-out: Lipoprotein lipase (LPL), LPL (gene 4023); assay: LTEA_HepaRG_LPL: Life Technologies and Expression Analysis (LTEA) Assay for Lipoprotein lipase (LPL) using HepaRG (AID 2283515)
Procedure, shortened: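 Differentiated human HepaRG cells in serum-free induction medium were exposed in duplicate for 48 h to eight half-log concentrations (top 100 uM) in 0.5% DMSO. LPL mRNA was quantified by TaqMan qRT-PCR, normalized to ACTB, GAPDH and POLR2A.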

[14] = read-out: Cytochrome P450 7A1 (Homo sapiens) (UniProt P22680); assay: LTEA_HepaRG_CYP7A1: Life Technologies and Expression Analysis (LTEA) Assay for Cytochrome P450 7A1 (CYP7A1) using HepaRG (AID 2283496)
Procedure, shortened: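 HepaRG cells plated 48 h, then switched to serum-free induction medium and exposed in duplicate for 48 h to 8-point half-log series from 100 uM in 0.5% DMSO. CYP7A1 mRNA by qRT-PCR (TaqMan), normalized to ACTB/GAPDH/POLR2A; bidirectional fit versus DMSO.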

[15] = read-out: growth arrest and DNA damage 45 (GADD45G), GADD45G (gene 10912); assay: LTEA_HepaRG_GADD45G: Life Technologies and Expression Analysis (LTEA) Assay for growth arrest and DNA damage 45 (GADD45G) using HepaRG (AID 2283499)
Procedure, shortened: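 HepaRG, 48 h exposure, top 100 uM, half-log 8-point series, 0.5% DMSO vehicle, duplicates. Readout: GADD45G transcript by qRT-PCR (Fluidigm array), housekeeping-normalised (ACTB/GAPDH/POLR2A). Bidirectional curve fit vs DMSO baseline.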

[16] = read-out: 3-Hydroxy-3-Methylglutaryl-CoA Synthase 2 (HMGCS2), HMGCS2 (gene 3158); assay: LTEA_HepaRG_HMGCS2: Life Technologies and Expression Analysis (LTEA) Assay for 3-Hydroxy-3-Methylglutaryl-CoA Synthase 2 (HMGCS2) using HepaRG (AID 2283504)
Procedure, shortened: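 qRT-PCR read-out of HMGCS2 transcript, normalised to three housekeeping genes, in HepaRG cells after 48 h chemical exposure. Eight-point curves from 100 uM, half-log dilutions, 0.5% DMSO vehicle; gain or loss fitted relative to DMSO baseline.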

[17] = read-out: Insulin Like Growth Factor 1 (IGF1), IGF1 (gene 3479); assay: LTEA_HepaRG_IGF1: Life Technologies and Expression Analysis (LTEA) Assay for Insulin Like Growth Factor 1 (IGF1) using HepaRG (AID 2283506)
Procedure, shortened: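 HepaRG, plated 48 h, then switched to serum-free induction media; test chemical 8-pt half-log from 100 uM (0.5% DMSO), duplicate, 48 h. Lysis in RLT, TaqMan qRT-PCR, norm. ACTB/GAPDH/POLR2A. Bidirectional fit vs DMSO.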

[18] = read-out: Lipase C (LIPC), LIPC (gene 3990); assay: LTEA_HepaRG_LIPC: Life Technologies and Expression Analysis (LTEA) Assay for Lipase C (LIPC) using HepaRG (AID 2283514)
Procedure, shortened: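 Differentiated human HepaRG cells in serum-free induction medium were exposed in duplicate for 48 h to eight concentrations (top 100 uM, half-log steps, 0.5% DMSO). LIPC mRNA was quantified by TaqMan qRT-PCR, normalized to ACTB, GAPDH and POLR2A, with bidirectional fitting versus DMSO.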

Measured: AC50

Chain of Hypoxia-inducible factor 1-alpha (Homo sapiens) (Q16665 whole entry, looked up): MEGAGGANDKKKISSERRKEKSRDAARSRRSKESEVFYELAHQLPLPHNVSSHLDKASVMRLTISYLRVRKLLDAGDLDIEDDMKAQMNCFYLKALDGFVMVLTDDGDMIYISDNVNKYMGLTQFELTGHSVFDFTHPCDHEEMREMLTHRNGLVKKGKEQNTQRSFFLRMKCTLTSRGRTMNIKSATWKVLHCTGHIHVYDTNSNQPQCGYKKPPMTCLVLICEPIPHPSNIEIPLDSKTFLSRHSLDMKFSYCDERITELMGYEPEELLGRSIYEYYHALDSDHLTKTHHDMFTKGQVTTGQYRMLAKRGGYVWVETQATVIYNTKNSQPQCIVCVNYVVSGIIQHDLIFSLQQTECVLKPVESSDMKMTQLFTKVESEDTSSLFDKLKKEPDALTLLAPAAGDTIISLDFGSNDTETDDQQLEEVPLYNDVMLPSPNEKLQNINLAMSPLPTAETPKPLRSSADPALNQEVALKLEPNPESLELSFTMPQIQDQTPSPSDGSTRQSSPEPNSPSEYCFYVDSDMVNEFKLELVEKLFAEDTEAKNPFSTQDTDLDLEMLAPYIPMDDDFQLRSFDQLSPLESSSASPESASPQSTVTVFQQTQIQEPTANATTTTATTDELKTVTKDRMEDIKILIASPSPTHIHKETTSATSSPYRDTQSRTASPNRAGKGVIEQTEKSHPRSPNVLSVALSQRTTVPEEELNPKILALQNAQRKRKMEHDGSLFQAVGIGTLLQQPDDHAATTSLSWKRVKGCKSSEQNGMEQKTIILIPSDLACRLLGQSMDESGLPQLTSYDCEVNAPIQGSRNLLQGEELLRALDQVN

CCSC(=O)N(CC)C1CCCCC1
not listed: [14] | [15] | [16] | [17] | [18]
inactive: all other assays above

CCNc1nc(NC(C)C)nc(SC)n1
active: [14] 35.5 µM | [15] 63.9 µM | [9] 11.7 µM | [11] 32.8 µM
not listed: [4] | [16] | [17] | [18]
inactive: all other assays above

CCOC(=O)C(O)(c1ccc(Cl)cc1)c1ccc(Cl)cc1
active: [13] 9.14 µM
not listed: [4] | [18]
inactive: all other assays above

CCCCCCCCOC(=O)c1ccccc1C(=O)OCCCCCCCC
not listed: [4] | [16] | [17]
inactive: all other assays above

CCC(C)(c1ccc(O)cc1)c1ccc(O)cc1
active: [14] 50 µM
not listed: [16] | [17] | [18]
inactive: all other assays above

O=C(O)C(F)(F)C(F)(F)C(F)(F)C(F)(F)C(F)(F)C(F)(F)C(F)(F)C(F)(F)C(F)(F)F
inactive: [2] | [5] | [9] | [10] | [11]
active: [14] 27.6 µM | [1] 85.4 µM | [15] 19.4 µM | [3] 74.8 µM | HGF (gene 3082) 89.8 µM | [6] 22.7 µM | [7] 27.9 µM | [8] 71.7 µM | [12] 50 µM | [18] 21.1 µM | [13] 89.2 µM

COc1ccc(O)c(C(C)(C)C)c1
not listed: [16] | [17]
inactive: all other assays above

O=C(NC(=O)c1cc(F)c(F)cc1Cl)Nc1cc(F)ccc1N1CCC(C(=O)O)CC1
active: [14] 6.6 µM
not listed: [4] | [16] | [17] | [18]
inactive: all other assays above
